This is a sample that favours compounds with a hit; in the whole collection about 1.7% have one here.
NOD2 RIPK2 PPI: NOD2-RIPK2 binding disruptors in cells, primary screen, fluorescence, CHO cells, BLA complementation. CCF4 ratio. inhibition, % at 4.98 µM. 0.38% of 360,000 active. AID 624267, 2012; in the data active means inhibition above about 21%;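 further: 0% = vehicle only and 100% = reference blocker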
TLR4 MyD88 comp: inhibitors of TLR4-MyD88 association in cells, primary screen, cell-based, HeLa CL3-4, BLA complementation, FRET ratio; Toll-like receptor 4 (Homo sapiens) + Myeloid differentiation primary response protein …; HeLa CL3-4 TLR4/MyD88 BLA complementation; inhibition, % at 8.4 µM; 0.18% of 200,000 active; in the data active means inhibition above about 25%;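 further: 0% = vehicle and 100% = reference inhibitor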
ABCB6 inh 2: ABCB6 transporter inhibitors, primary screen, K562-ABCB6 cells, flow cytometry, MLPCN library. ATP-binding cassette sub-family B member 6 (Homo sapiens), Q9NP58. 0.19% of 360,000 active. fluorescence ratio to DMSO, % at 10 µM. K562-ABCB6 porphyrin accumulation, 1 h; stronger effect = lower value;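 active means fluorescence ratio to DMSO below 75%, the collection mean minus 3 SD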;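 further: signal is porphyrin accumulated inside mitochondria; 100% equals median channel fluorescence of DMSO control wells; lower ratio means ABCB6 inhibition with less porphyrin fluorescence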
Target sequence (Q9NP58 whole entry, looked up): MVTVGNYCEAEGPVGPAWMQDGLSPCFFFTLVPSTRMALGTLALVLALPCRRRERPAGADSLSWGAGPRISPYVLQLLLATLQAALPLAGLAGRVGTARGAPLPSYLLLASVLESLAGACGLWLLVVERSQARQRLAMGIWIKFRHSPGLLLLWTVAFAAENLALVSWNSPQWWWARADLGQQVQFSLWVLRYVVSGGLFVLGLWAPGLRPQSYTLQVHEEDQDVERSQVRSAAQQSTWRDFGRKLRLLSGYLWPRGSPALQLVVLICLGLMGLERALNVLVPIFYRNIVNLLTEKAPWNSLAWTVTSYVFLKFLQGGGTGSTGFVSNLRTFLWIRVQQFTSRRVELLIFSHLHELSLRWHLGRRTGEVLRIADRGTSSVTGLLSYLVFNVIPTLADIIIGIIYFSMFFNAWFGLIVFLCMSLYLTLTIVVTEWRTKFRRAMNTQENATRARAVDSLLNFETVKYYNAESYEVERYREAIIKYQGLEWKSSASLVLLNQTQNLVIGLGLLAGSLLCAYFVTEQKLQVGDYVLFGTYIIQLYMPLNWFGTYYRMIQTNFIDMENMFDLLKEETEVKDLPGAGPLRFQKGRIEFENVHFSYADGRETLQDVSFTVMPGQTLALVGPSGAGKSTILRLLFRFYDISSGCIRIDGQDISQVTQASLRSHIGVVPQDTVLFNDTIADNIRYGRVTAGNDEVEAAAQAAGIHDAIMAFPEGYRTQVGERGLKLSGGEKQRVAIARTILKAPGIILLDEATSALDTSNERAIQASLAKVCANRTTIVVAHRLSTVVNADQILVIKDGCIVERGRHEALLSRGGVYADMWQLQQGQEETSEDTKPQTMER
Myeloid diff 2: induction of myeloid progenitor differentiation, primary screen, cell-based, flow cytometry, MLPCN library. ER-HoxA9 myeloid progenitors, lysozyme-GFP differentiation. calls only at 10 µM. 1% of 360,000 active. AID 624256, 2012;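 active means normalized GFP-positive differentiation at or above the plate's own cutoff, the solvent-only control mean plus 3 SD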;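 further: cells exposed to compound for four days before flow analysis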
TLR9-MyD88 inh: inhibitors of TLR9-MyD88 association in cells, primary screen, cell-based, CHO, BLA complementation, fluorescence; Toll-like receptor 9 (Homo sapiens) + Myeloid differentiation primary response protein …; inhibition, % at 4.98 µM; CCF4 FRET ratio; AID 504734, 2011; 0.21% of 340,000 active;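 active means inhibition above the mean over all tested compounds plus 3 SD, cut at about 21% in these data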;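 further: 0% = DMSO only wells and 100% = clavulanate BLA inhibitor control wells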
Myeloid diff CP1: inducers of myeloid progenitor differentiation, confirmation, cell-based, GFP/Mac1 flow cytometry, cherry pick 01; shares compounds with Myeloid diff 2; ER-HoxA9 myeloid progenitors, GFP/Mac1 double-positive flow; calls only; 2% of 2,300 active; AID 651706, 2012;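 active means share of green or green-and-red cells above 9 and 9% in run 1 or 4 and 3% in run 2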
GFP autofluor: flagged as fluorescent in myeloid differentiation counter-screen. fluorescence response, % (test concentration not listed). ER-HoxA9 myeloid progenitors, no estrogen, GFP autofluorescence flow cytometry; vehicle wells 0%, positive control 100%. shares compounds with Myeloid diff 2. 7.4% of 2,300 active. AID 651707;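 active means over 5% cells positive for green fluorescent reporter, or over 2% positive for both it and APC stain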;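 further: range taken on the double positive population between DMSO and positive control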
Numbers without * were called inactive.

How did COc1ccc(/C=N/NC2=NS(=O)(=O)c3ccccc32)cc1OC(C)=O do in these assays?
NOD2 RIPK2 PPI: 8.1; ABCB6 inh 2: 107.0; Myeloid diff 2: inactive; TLR9-MyD88 inh: 2.2; Myeloid diff CP1: inactive; GFP autofluor: 0.0

How did COc1ccc(/C=C/C(=O)Oc2ccc(C)c(C)c2)cc1OC do in these assays?
NOD2 RIPK2 PPI: -3.1; TLR4 MyD88 comp: -4.3; ABCB6 inh 2: 91.0; Myeloid diff 2: inactive; TLR9-MyD88 inh: -4.8

What do the screens show for `O=C(Nc1ccc(F)cc1)N1CCC(c2nc3c(nnn3Cc3cccc(Cl)c3)c(=O)[nH]2)CC1`?
NOD2 RIPK2 PPI: -3.9; TLR4 MyD88 comp: 14.5; ABCB6 inh 2: 103.0; Myeloid diff 2: inactive; TLR9-MyD88 inh: 2.1

How did COc1ccc(S(=O)(=O)Nc2ccccc2C)cc1 do in these assays?
NOD2 RIPK2 PPI: -5.5; TLR4 MyD88 comp: 3.7; ABCB6 inh 2: 96.0; Myeloid diff 2: inactive; TLR9-MyD88 inh: 0.4; Myeloid diff CP1: inactive; GFP autofluor: 0.0

How did CCN(CC)S(=O)(=O)c1cccc(C(=O)Nc2ccc3c(c2)OCO3)c1 do in these assays?
NOD2 RIPK2 PPI: -3.8; TLR4 MyD88 comp: 2.8; ABCB6 inh 2: 92.0; Myeloid diff 2: inactive; TLR9-MyD88 inh: -6.8; Myeloid diff CP1: inactive; GFP autofluor: 0.0

Results for O=C(NCCc1ccco1)C(=O)NCC1CCCN1S(=O)(=O)c1ccccc1 (centres undefined) ?
NOD2 RIPK2 PPI: 0.6; ABCB6 inh 2: 89.0; Myeloid diff 2: active; TLR9-MyD88 inh: -1.8; Myeloid diff CP1: inactive; GFP autofluor: 0.0

How did CC(C)(C)C(=O)N1CCN(c2nc3ccccc3s2)CC1 do in these assays?
NOD2 RIPK2 PPI: -1.4; ABCB6 inh 2: 99.0; Myeloid diff 2: inactive; TLR9-MyD88 inh: 3.3

What do the screens show for `Nc1c(C(=O)Nc2ccc(S(=O)(=O)N3CCCC3)cc2)sc2nc3ccc(OC(F)(F)F)cc3cc12`?
NOD2 RIPK2 PPI: -11.7; TLR4 MyD88 comp: 3.5; ABCB6 inh 2: 229.0; Myeloid diff 2: inactive; TLR9-MyD88 inh: 0.6

What do the screens show for `O=C1COc2ccc3ccccc3c21`?
NOD2 RIPK2 PPI: 5.0; ABCB6 inh 2: 99.0; Myeloid diff 2: inactive; TLR9-MyD88 inh: 2.9; Myeloid diff CP1: inactive; GFP autofluor: 1.0

How did Cc1ccnn1CCC(=O)N1CCCC(Nc2ccc(C(C)C)cc2)C1 (centres undefined) do in these assays?
NOD2 RIPK2 PPI: -2.1; ABCB6 inh 2: 94.0; Myeloid diff 2: inactive; TLR9-MyD88 inh: 5.8

Results for CCOC(=O)Oc1ccc(/C=C2\N=C(C)OC2=O)cc1 ?
NOD2 RIPK2 PPI: -1.3; ABCB6 inh 2: 96.0; Myeloid diff 2: inactive; TLR9-MyD88 inh: -3.6

What do the screens show for `CC(=O)c1c(Cl)nc2cccc3c2c1-c1ccccc1C3=O`?
NOD2 RIPK2 PPI: 8.9; ABCB6 inh 2: 100.0; Myeloid diff 2: inactive; TLR9-MyD88 inh: 1.4; Myeloid diff CP1: inactive; GFP autofluor: 0.0

How did COc1ccc([C@H]2N[C@]3(CCCN(Cc4cccn4C)C3=O)[C@H]3C(=O)N(Cc4ccccc4)C(=O)[C@@H]23)cc1 do in these assays?
NOD2 RIPK2 PPI: -11.0; ABCB6 inh 2: 95.0; Myeloid diff 2: inactive; TLR9-MyD88 inh: 0.1; Myeloid diff CP1: inactive; GFP autofluor: 0.9

Results for CCCCCCCNC(=O)CN1N=C(c2ccc(C)cc2)CCC1=O ?
NOD2 RIPK2 PPI: 6.8; ABCB6 inh 2: 98.0; Myeloid diff 2: inactive; TLR9-MyD88 inh: -7.8

Results for Cc1ccc(NC(=O)COC(=O)c2ccc(=O)n(Cc3ccccc3)n2)cc1F ?
NOD2 RIPK2 PPI: -15.9; ABCB6 inh 2: 104.0; Myeloid diff 2: inactive; TLR9-MyD88 inh: 6.1

How did O=C(CN1C(=O)C(=O)N(C2CCCC2)C1=O)Nc1cc(Cl)ccc1[N+](=O)[O-] do in these assays?
NOD2 RIPK2 PPI: 2.2; ABCB6 inh 2: 103.0; Myeloid diff 2: inactive; TLR9-MyD88 inh: 6.0

How did CCc1ccc(CN2CCC(n3nccc3NC(=O)c3cccc(F)c3)CC2)cc1 do in these assays?
NOD2 RIPK2 PPI: 6.1; ABCB6 inh 2: 93.0; Myeloid diff 2: active; TLR9-MyD88 inh: -5.0; Myeloid diff CP1: inactive; GFP autofluor: 0.2

How did CCOC(=O)C1CCN(Cc2cnc(Oc3ccc(C(C)(C)C)cc3)s2)CC1 do in these assays?
NOD2 RIPK2 PPI: -7.3; TLR4 MyD88 comp: 1.3; ABCB6 inh 2: 98.0; Myeloid diff 2: inactive; TLR9-MyD88 inh: -1.1

How did CCCCN(C(=O)c1nn(C)c(=O)c2ccccc12)c1c(N)n(CC(C)C)c(=O)[nH]c1=O do in these assays?
NOD2 RIPK2 PPI: -3.7; ABCB6 inh 2: 100.0; Myeloid diff 2: inactive; TLR9-MyD88 inh: -12.3

Results for O=C(OCCOc1ccc(Cl)cc1)c1cc(S(=O)(=O)N2CCCCC2)ccc1N1CCOCC1 ?
NOD2 RIPK2 PPI: 6.5; ABCB6 inh 2: 92.0; Myeloid diff 2: inactive; TLR9-MyD88 inh: -17.9

How did CCOC(=O)C1=C(O)/C(=C/c2cc(OC)c(O)c(OC)c2)SC1=Nc1ccc(OC)cc1 do in these assays?
NOD2 RIPK2 PPI: 8.1; TLR4 MyD88 comp: 11.9; ABCB6 inh 2: 120.0; Myeloid diff 2: inactive; TLR9-MyD88 inh: 0.4; Myeloid diff CP1: inactive; GFP autofluor: 22.6*

What do the screens show for `CCCc1nnc(SCC(=O)NC2CCCCC2)n1CCOC`?
NOD2 RIPK2 PPI: 0.5; ABCB6 inh 2: 98.0; Myeloid diff 2: inactive; TLR9-MyD88 inh: 9.7

How did O=c1cc(-c2ccccc2)oc2cc(O)ccc12 do in these assays?
NOD2 RIPK2 PPI: 3.6; ABCB6 inh 2: 97.0; Myeloid diff 2: inactive; TLR9-MyD88 inh: -9.1

What do the screens show for `COc1ccccc1CNc1nc(NCC2CC2)nc2ccsc12`?
NOD2 RIPK2 PPI: 9.2; ABCB6 inh 2: 95.0; Myeloid diff 2: inactive

What do the screens show for `O=C1NC[C@H](Cc2ccc(O)cc2)N(CCc2cccc(F)c2)C1=O`?
NOD2 RIPK2 PPI: -1.8; ABCB6 inh 2: 98.0; Myeloid diff 2: inactive

Source: PubChem BioAssay
